# Measurements from article PMC11062922 (Nature Chemical Biology, 2023).
# How the values were obtained:
# Set-up in all cases: species or system human, MV4-11 + K-562 + COLO205 + SK-N-BE2 + OVCAR-8
# Conditions in all cases: read-out: apparent Kd; compound concentrations:100 nM and 1000 nM (sheet 'Samples'); n = 1
# [1] = tested on: CDK16
# [2] = tested on: CDK17
# [3] = tested on: CDK6
# [4] = tested on: CDK9
# [5] = tested on: EIF2AK1
# [6] = tested on: GSK3A
# [7] = tested on: GSK3B
# [8] = tested on: ICK
# [9] = tested on: MAPK7
# [10] = tested on: PDGFRB
# [11] = tested on: PIM2
# [12] = tested on: TAOK2
# [13] = tested on: CDK4
# [14] = tested on: TP53RK
# [15] = tested on: CSNK2A1;CSNK2A3
# [16] = tested on: CSNK2A2
# [17] = tested on: ERBB3
# [18] = tested on: FLT3
# [19] = tested on: NLK
# [20] = tested on: TAOK1
# [21] = tested on: DAPK3
# [22] = tested on: PIK3CG
# [23] = tested on: PKN3
# [24] = tested on: DDR1
# [25] = tested on: DDX3X;DDX3Y
# [26] = tested on: MAPK10
# [27] = tested on: MAPK14
# [28] = tested on: MAPK9
# [29] = tested on: MAPKAPK2
# [30] = tested on: T1, DJA1
# T1 construct: gene DNAJA1
# [31] = tested on: FYN
# [32] = tested on: PIK3CA
# [33] = tested on: PIK3CD
# [34] = tested on: STK16
# [35] = tested on: GAK
# [36] = tested on: ZAK
# [37] = tested on: PIP4K2C
smiles,measurement,setting,value
CCN1CCN(CCCC(=O)Nc2n[nH]c3nc(-c4ccc(O)cc4)c(Br)cc23)CC1 [SB-731579],potency estimated from few doses,[1],1220 nM
same,potency estimated from few doses,[2],986 nM
same,potency estimated from few doses,[3],1070 nM
same,potency estimated from few doses,[4],1180 nM
same,potency estimated from few doses,[5],201 nM
same,potency estimated from few doses,[6],4.8 nM
same,potency estimated from few doses,[7],20.1 nM
same,potency estimated from few doses,[8],1420 nM
same,potency estimated from few doses,[9],1360 nM
same,potency estimated from few doses,[10],145 nM
same,potency estimated from few doses,[11],557 nM
same,potency estimated from few doses,[12],1350 nM
CN1C(=O)[C@@H](NC(=O)c2cc(Cc3ccccc3)on2)COc2ccccc21 [GSK481],potency estimated from few doses,[13],1980 nM
same,potency estimated from few doses,[14],2040 nM
O=C(Nc1n[nH]c2nc(-c3ccc(O)cc3)ccc12)C1CC1 [SB-710363],potency estimated from few doses,[4],2300 nM
same,potency estimated from few doses,[15],2320 nM
same,potency estimated from few doses,[16],1270 nM
same,potency estimated from few doses,[17],1710 nM
same,potency estimated from few doses,[18],1530 nM
same,potency estimated from few doses,[6],61.7 nM
same,potency estimated from few doses,[7],147 nM
same,potency estimated from few doses,[8],1130 nM
same,potency estimated from few doses,[19],1440 nM
same,potency estimated from few doses,[11],1330 nM
same,potency estimated from few doses,[20],1130 nM
Cc1csc(-c2nc(Nc3ccncc3)c3ccccc3n2)n1 [GW869640X],potency estimated from few doses,[21],1290 nM
same,potency estimated from few doses,[22],1460 nM
same,potency estimated from few doses,[23],939 nM
CNc1ncc2cc(Oc3ccc(F)cc3F)c(=O)n(C)c2n1 [RO5083957-000],potency estimated from few doses,[24],958 nM
same,potency estimated from few doses,[25],1740 nM
same,potency estimated from few doses,[26],1750 nM
same,potency estimated from few doses,[27],618 nM
same,potency estimated from few doses,[28],1640 nM
same,potency estimated from few doses,[29],843 nM
same,potency estimated from few doses,[19],1800 nM
Clc1cccc(-c2nc(Nc3ccncc3)c3ccccc3n2)c1 [GW873004X],potency estimated from few doses,[30],2180 nM
same,potency estimated from few doses,[31],937 nM
same,potency estimated from few doses,[32],222 nM
same,potency estimated from few doses,[33],106 nM
same,potency estimated from few doses,[34],1400 nM
c1ccc(-c2n[nH]cc2-c2ccnc(-c3ccc(OCCN4CCOCC4)cc3)c2)nc1 [GW695874X],potency estimated from few doses,[35],432 nM
same,potency estimated from few doses,[36],2090 nM
c1ccc(-c2n[nH]cc2-c2ccnc(-c3ccc(OCCn4ccnc4)cc3)c2)nc1 [GW711782X],potency estimated from few doses,[35],1350 nM
Nc1nc(-c2cccc(Cl)c2)c(-c2ccc3ncccc3n2)s1 [GW780159X],potency estimated from few doses,[27],1440 nM
same,potency estimated from few doses,[29],1000 nM
O=C(c1ccc(-c2cc(-c3c[nH]nc3-c3ccccn3)ccn2)cc1)N1CCCC1 [GW792479X],potency estimated from few doses,[37],1650 nM
COc1ccc2nc(-c3cccc(C)n3)nc(Nc3ccncc3)c2c1 [GSK204919_KCGS],potency estimated from few doses,[23],647 nM
